Reference: PubChem BioAssay (EPA / NIEHS)
“And” between values parts separate entries of the source, which are not always exact repeats. Identical values can stand only once. The source made the active and inactive calls. The calls were made as follows: active = hit-call score of the fitted dose curve at least 0.9, where 1 is the maximum; inactive = score below 0.9.

Experiment: APR_HepG2_CellLoss_1hr: Apredica 1-hour HepG2 Assay for Cell Loss (AID 2282668);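 also: curves fitted both ways against DMSO so gain or loss of cells counts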
Conditions: high-content imaging
Experimental: APR_HepG2_1hr is a cell-based, multiplexed-readout assay that uses HepG2, a human liver cell line, with measurements taken at 1 hour after chemical dosing in a 384-well plate.APR_HepG2_CellLoss_1hr is one of 10 assay component(s) measured or calculated from the APR_HepG2_1hr assay. It is designed to make measurements of cell number, a form of viability reporter, as detected with fluorescence intensity signals by HCS Fluorescent Imaging technology.Data from the assay component APR_HepG2_CellLoss_1hr was analyzed into 1 assay endpoint. This assay endpoint, APR_HepG2_CellLoss_1hr, was analyzed with bidirectional fitting relative to DMSO as the negative control and baseline of activity. Using a type of viability reporter, measures of all nuclear dna for gain or loss-of-signal activity can be used to understand the viability at the cellular-level. Furthermore, this assay endpoint can be referred to as a secondary readout, because this assay has produced multiple assay endpoints where this one serves a viability function. To generalize the intended target to other relatable targets, this assay endpoint is annotated to the cell cycle intended target family, where the subfamily is proliferation.
Cells were treated with dimethyl sulfoxide (DMSO) as a solvent control at a final concentration of 0.5% v/v or with compounds in DMSO with a resulting final DMSO concentration of 0.5% v/v. Compound treatment was done at concentrations of 0.39, 0.78, 1.56, 3.12, 6.24, 12.5, 25, 50, 100, and 200 uM in duplicate on each plate. Cells were treated with compounds for 1, 24, or 72 hr. Carbonyl […] m-chloro-phenylhydrazone (CCCP) and taxol were used as positive controls for mitochondrial function and cytoskeletal stability, respectively; DMSO served as the negative control for this experiment. Cells were fixed by the direct addition of 50 uL formaldehyde in Hank's Balanced Salt Solution (HBSS) to a final concentration of 3.7%. After incubation in the fixation medium for 30 min at room temperature (293-298 K), cells were rinsed twice with HBSS and treated with cell permeabilization buffer (16 uL of 0.5% Triton X-100) for 10 min at room temperature (293-298 K) before labeling. For mitochondrial membrane potential and mitochondrial measurements, pre-fixed cells were incubated with 50 uL of MitoTracker Red CMXRos (Invitrogen) at a concentration of 250 nM for 30 min before fixation. In the remaining cases, post-fixed cells were labeled by incubation with a multiplexed mixture of primary antibodies in HBSS for 60 min at room temperature (293-298 K) to detect immunoreactivity of c-Jun (1:500), phospho-histone H3 (1:100), phospho-histone H2A.x (1:200), p53 (1:400), alpha-tubulin (1:200) and Hoechst 33342 (2 ug/mL). Cells were labeled for multiplexed imaging on two separate plates: a) Hoechst 33342, MitoTracker Red, phospho-histone H3, and alpha-tubulin, and b) Hoechst 33342, phospho-histone H2A.x, and c-Jun. A final rinse with HBSS (50 uL) was performed before analysis. The primary and secondary antibodies for the proteins were phospho-histone H3 (rabbit anti-phospho-histone H3 and FITC-donkey anti-rabbit IgG), phospho-histone H2A.x (mouse anti-phospho-histone H2A.x and FITC-donkey anti-mouse IgG), c-Jun (rabbit anti-phospho-c-Jun and Cy3-donkey anti-rabbit IgG), p53 (sheep anti-p53 and Cy5-donkey anti-sheep IgG), alpha-tubulin (mouse anti-alpha-tubulin and Cy5-donkey anti-mouse IgG). These antibodies are available as the CellCiphr HepG2 assay kit (Millipore).Digital images of each well were captured using a Cellomics ArrayScan VTI (Thermo Scientific Cellomics) (0.8 NA objective, 0.63x optical coupler, and XF-93 filter set) at 20x magnification. The images were acquired using the autofocus feature of the ArrayScan instrument, which entails the following steps. First, the camera focuses on channel 1 (Hoechst 33342), where nuclei are identified. Second, a Z offset of 1 um is used for capturing mitochondria (MitoTracker Red). […]

SMILES	outcome	AC50
CON(C)C(=O)Nc1ccc(Cl)c(Cl)c1	inactive	–
CCCCNC(=O)n1c(NC(=O)OC)nc2ccccc21	inactive	–
Cc1cc(Cl)ccc1OCC(=O)O	inactive	–
CC(Oc1ccc(Cl)cc1Cl)C(=O)O (stereo not given)	inactive	–
OC(c1ccc(Cl)cc1)(c1cncnc1)c1ccccc1Cl (stereo not given)	inactive	–
N#CC(CCc1ccc(Cl)cc1)(Cn1cncn1)c1ccccc1 (stereo not given)	inactive	–
CCCCNC(=O)OCC#CI	–	100 µM (active) and 129 µM (active)
CNC(=O)ON=CC(C)(C)SC	inactive	–
CCOP(=S)(OCC)SCn1c(=O)oc2cc(Cl)ccc21	inactive	–
Fc1ccc(Oc2ccnc3cc(Cl)cc(Cl)c23)cc1	inactive	–
COc1nc(C)nc(NC(=O)NS(=O)(=O)c2ccccc2CCC(F)(F)F)n1	inactive	–
COC(=O)c1ccccc1C(=O)OC	inactive	–
COc1ccc(C(c2ccc(OC)cc2)C(Cl)(Cl)Cl)cc1	inactive	–
COC(=O)C=C(C)OP(=O)(OC)OC	inactive	–
CC1COC(Cn2cncn2)(c2ccc(Oc3ccc(Cl)cc3)cc2Cl)O1 (stereo not given)	inactive	–
Cc1ccc(-c2c(Cl)nc(C#N)n2S(=O)(=O)N(C)C)cc1	inactive	–
COc1cnc(OC)n2nc(NS(=O)(=O)c3c(OCC(F)F)cccc3C(F)(F)F)nc12	inactive	–
CC(C)(C)c1ccc(CSc2cnn(C(C)(C)C)c(=O)c2Cl)cc1	inactive	–
Oc1ccccc1-c1ccccc1	inactive	–
CCCN(CCC)c1c([N+](=O)[O-])cc(S(N)(=O)=O)cc1[N+](=O)[O-]	–	66.6 µM (active)

SMILES	outcome	AC50
COP(N)(=O)SC (stereo not given)	inactive	–
CCc1nn(C)c(C(=O)NCc2ccc(C(C)(C)C)cc2)c1Cl	inactive	–
COc1nc(C)nc(NC(=O)NS(=O)(=O)c2ccccc2Cl)n1	inactive	–
COC(=O)C(C)Oc1ccc(Oc2ccc(Cl)cc2Cl)cc1 (stereo not given)	inactive	–
C=CCC1=C(C)[C@@H](OC(=O)[C@@H]2[C@@H](C=C(C)C)C2(C)C)CC1=O	inactive	–
Cc1c(F)c(F)c(COC(=O)C2C(/C=C(\Cl)C(F)(F)F)C2(C)C)c(F)c1F (stereo not given)	inactive	–
CC(C)C1(C)N=C(c2nc3ccccc3cc2C(=O)O)NC1=O (stereo not given)	inactive	–
N#Cc1nn(-c2c(Cl)cc(C(F)(F)F)cc2Cl)c(N)c1S(=O)C(F)(F)F (stereo not given)	inactive	–
CC1=C(C(=O)Nc2ccccc2)SCCO1	inactive	–
COP(=S)(OC)Oc1nc(Cl)c(Cl)cc1Cl	inactive	–
CCCCC(CC)COC(=O)c1ccccc1C(=O)OCC(CC)CCCC (stereo not given)	inactive	–
COc1nc(NC(C)C)nc(NC(C)C)n1	inactive	–
CS/C(C)=N/OC(=O)N(C)SN(C)C(=O)O/N=C(\C)SC	–	45.7 µM (active)
CN(C)C(=S)SSC(=S)N(C)C	inactive	–
O=C(O)COc1nc(Cl)c(Cl)cc1Cl	inactive	–
CCCC1COC(Cn2cncn2)(c2ccc(Cl)cc2Cl)O1 (stereo not given)	inactive	–
C#CCOS(=O)OC1CCCCC1Oc1ccc(C(C)(C)C)cc1 (stereo not given)	inactive	–
CCNc1nc(Cl)nc(NC(C)C)n1	inactive	–
C=CC1(C)OC(=O)N(c2cc(Cl)cc(Cl)c2)C1=O (stereo not given)	inactive	–
CCON=C(CC)C1=C(O)CC(c2c(C)cc(C)cc2C)CC1=O (stereo not given)	inactive	–
